Consider eight compounds from PubChem BioAssay (NCI).

Common to all, as to test: NCI-60 one-dose screen, 48 h (100 = growth as untreated, 0 = no growth, -100 = all killed)
Holding throughout (details): 10 µM unless noted

In assay [1] the test system is SK-MEL-2 melanoma.
In assay [2] the test system is EKVX NSCLC.
Assay [3] relates to SN12C renal.
In assay [4] the test system is UO-31 renal.
Assay [5] has as its system TK-10 renal.
For assay [6], the system named is ACHN renal.
Assay [7] concerns CAKI-1 renal.
Assay [8] deals with A498 renal.
Assay [9] relates to MOLT-4 leukemia.
Assay [10] has as its system SR leukemia.
For assay [11], the system named is RPMI-8226 leukemia.
Assay [12] has as its system OVCAR-8 ovarian.
Assay [13] has as its system OVCAR-5 ovarian.
In assay [14] the test system is OVCAR-4 ovarian.
Assay [15] has as its system SK-OV-3 ovarian.
The test system of assay [16] is OVCAR-3 ovarian.
The test system of assay [17] is HS 578T breast.
The test system of assay [18] is NCI/ADR-RES ovarian.
Assay [19] relates to IGROV1 ovarian.

This is part of a sample that, as a whole, favours compounds with a hit. Of some 83,000 tested, about 20% had one in any assay.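 Step 1: grow cells in 96-well plates. Step 2: add test compound at a single concentration. Step 3: incubate 48 h. Step 4: record percent growth.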 Values without a mark were called inactive. The source made the active and inactive calls. How the source made its calls: active means growth percent below 10; inactive means the rest.

Turning to `N=C1C(c2nc(-c3ccc(Br)cc3)cs2)=C(O)CN1Cc1cccnc1`, the growth in assay [1] was 111%; in [2], 71.7%; in assay [3], 69.7%; in [4] it was -6.45% (active); in assay [5] it was 60.1%; in [6], 61.5%. The growth in assay [7] was 57.1%; in [8], 86.8%; in [9], 68.5%; in assay [10], 55.1%; in assay [11], 70.2%; in assay [12], 16.3%. In addition, the growth was 77.1% in assay [13]; 37.2% in assay [14]; 40.4% in [15]; 101% in [16]; 23% in assay [17]; 70.1% in assay [18].
On to `C=C1C(=O)O[C@H]2[C@H]1CC/C(COC(=O)C(=O)c1cn(C)c3ccc(OC)cc13)=C\CC[C@@]1(C)O[C@@H]21`, for which the growth in assay [1] was -47.2% (active); in assay [2], -17.4% (active); in [3], -51% (active); in assay [4], -91.9% (active); in [5], -61.4% (active); in assay [6], -57.8% (active). Besides, the growth is -43.6% (active) in assay [7]; -99.5% (active) in [8]; -16.6% (active) in assay [9]; 2.42% (active) in assay [10]; -37.5% (active) in [11]; -9.07% (active) in [12]. Further, the growth was 20.3% in assay [14]; -11.6% (active) in [15]; -67.7% (active) in assay [19]; -72.1% (active) in assay [16]; 3.23% (active) in [17]; 7.43% (active) in [18].
For `CC1=CN2C(=O)C3C4=C(CCCC4)SC3N=C2CN1c1c(C)cccc1C` (stereo not drawn), the growth was 116% in assay [1]; 81% in assay [2]; 99.6% in assay [3]; 90.7% in [4]; 100% in assay [5]; 96.2% in [6]. Also, the growth in assay [7] is 81.1%; in assay [8] it was 92%; in assay [9], 77%; in assay [10], 41.8%; in assay [11] it was 54.4%; in [12], 109%. The growth in assay [15] is 114%; in assay [19] it was 107%; in [16], 93.9%; in assay [17] it was 103%; in assay [18], 99.6%.
Turning to `COc1ccc2c(c1)CCCN2c1c2ccccc2nc2ccccc12`, the growth is 35.4% in [1]; 45% in assay [2]; 39.5% in assay [3]; 29.8% in assay [4]; 48.2% in [5]; 24.5% in assay [6]. Further, the growth in assay [7] is 27.8%; in assay [8], -4.56% (active); in [9] it was 15.4%; in assay [10] it was 12.5%; in [11] it was 20.5%; in [12], 16.6%. For the same compound, the growth in [14] is 30.4%; in assay [15], 37.5%; in assay [19], 32.7%; in assay [16] it was -21.7% (active); in assay [17], 10.4%; in [18], 0.746% (active).
Turning to `COc1ccc(-c2csc(C3=C(O)CN(C(C)C)C3=N)n2)cc1OC`, the growth was 133% in assay [1]; 94.3% in assay [2]; 97.4% in [3]; 3.91% (active) in assay [4]; 94.4% in [5]; 103% in [6]. The growth in [7] is 82.1%; in [8], 89.6%; in assay [9] it was 87.2%; in assay [10] it was 57%; in assay [11], 56.3%; in assay [12], 91%. Also, the growth in assay [13] was 96.6%; in [14] it was 117%; in [15], 124%; in assay [16], 117%; in assay [17], 110%; in assay [18] it was 98.5%.
As for `COc1ccc2c(c1)O/C(=C/c1ccc(OCC(=O)c3ccccc3)cc1)C2=O`, the growth in assay [1] is 108%; in assay [2] it was 97%; in assay [3], 107%; in [4], -29.2% (active); in assay [5], 115%; in assay [6], 99.5%. Besides, the growth in assay [7] is 103%; in [8] it was 170%; in assay [9], 90.3%; in [10], 72.7%; in [11] it was 99.7%; in assay [12], 111%. For the same compound, the growth is 88.6% in assay [13]; 113% in [14]; 125% in assay [15]; 90.1% in [16]; 350% in assay [17]; 93.1% in assay [18].
With `N=C(N)c1ccc(-c2ccc(-c3cncc4ccccc34)s2)s1`, the growth in assay [1] was 79.3%; in assay [2] it was -65.7% (active); in assay [3], -63% (active); in [4] it was -76.6% (active); in assay [5], -93.5% (active); in assay [6], -88.5% (active). Besides, the growth in [7] was -91.4% (active); in assay [8], 70.2%; in assay [9] it was -50.3% (active); in [10] it was -29.3% (active); in assay [11], -33.5% (active); in assay [12] it was -67.9% (active). Further, the growth in [13] was -69.3% (active); in assay [14], -90.4% (active); in [15], 64.4%; in [19] it was -75.1% (active); in assay [17], -49.6% (active); in assay [18], -53% (active).
Consider `O=C(O)c1ccc2c(c1Cl)C(=O)c1ccccc1C2=O`, for which the growth was 70.2% in assay [1]; 20.9% in assay [2]; 98.8% in assay [3]; 93.2% in [4]; 130% in assay [5]; 99.1% in assay [6]. The growth in assay [7] is 89.4%; in assay [8] it was 111%; in assay [9] it was 78.1%; in [10], 70.7%; in [11], 104%; in assay [12], 118%. Further, the growth in [14] was 81.3%; in [15] it was 102%; in assay [19] it was 167%; in assay [16], 99.5%; in assay [17], 123%; in assay [18], 97.5%.
